Test results published in the supplement of paper PMC11732987, “Enantioselective OTUD7B fragment discovery through chemoproteomics screening and high-throughput optimisation” (Communications Chemistry, 2025).

Tests used:
Assay in all cases: log2 ratio of Biotin-Ahx-Ub-VS probe labelling (fragment/DMSO); higher = less target engagement (more negative = stronger competition), active = hit call of the paper (q ≤ 0.05, log2 ratio ≤ -1)
Settings in all cases: compound concentration: 200 uM; treatment time: 3 h
USP34 = USP34 (UniProt Q70CQ2)
Method in brief: (§1)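 Average log2 ratios of fragment over vehicle were obtained by unpaired t-test from global-median-normalised Spectronaut label-free quantities. Proteins with ≥2 unique peptides were included. HEK293T lysate (495 µg per sample) was treated in triplicate with fragment at 200 µM or vehicle for 3 h, then with Biotin-Ahx-Ub-VS at 0.5 µM final for 1 h, and labelled DUBs were NeutrAvidin-enriched and run by diaPASEF LC-MS/MS.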

USP36 = target: T1, USP36 (UniProt Q9P275)
T1 sequence (whole entry): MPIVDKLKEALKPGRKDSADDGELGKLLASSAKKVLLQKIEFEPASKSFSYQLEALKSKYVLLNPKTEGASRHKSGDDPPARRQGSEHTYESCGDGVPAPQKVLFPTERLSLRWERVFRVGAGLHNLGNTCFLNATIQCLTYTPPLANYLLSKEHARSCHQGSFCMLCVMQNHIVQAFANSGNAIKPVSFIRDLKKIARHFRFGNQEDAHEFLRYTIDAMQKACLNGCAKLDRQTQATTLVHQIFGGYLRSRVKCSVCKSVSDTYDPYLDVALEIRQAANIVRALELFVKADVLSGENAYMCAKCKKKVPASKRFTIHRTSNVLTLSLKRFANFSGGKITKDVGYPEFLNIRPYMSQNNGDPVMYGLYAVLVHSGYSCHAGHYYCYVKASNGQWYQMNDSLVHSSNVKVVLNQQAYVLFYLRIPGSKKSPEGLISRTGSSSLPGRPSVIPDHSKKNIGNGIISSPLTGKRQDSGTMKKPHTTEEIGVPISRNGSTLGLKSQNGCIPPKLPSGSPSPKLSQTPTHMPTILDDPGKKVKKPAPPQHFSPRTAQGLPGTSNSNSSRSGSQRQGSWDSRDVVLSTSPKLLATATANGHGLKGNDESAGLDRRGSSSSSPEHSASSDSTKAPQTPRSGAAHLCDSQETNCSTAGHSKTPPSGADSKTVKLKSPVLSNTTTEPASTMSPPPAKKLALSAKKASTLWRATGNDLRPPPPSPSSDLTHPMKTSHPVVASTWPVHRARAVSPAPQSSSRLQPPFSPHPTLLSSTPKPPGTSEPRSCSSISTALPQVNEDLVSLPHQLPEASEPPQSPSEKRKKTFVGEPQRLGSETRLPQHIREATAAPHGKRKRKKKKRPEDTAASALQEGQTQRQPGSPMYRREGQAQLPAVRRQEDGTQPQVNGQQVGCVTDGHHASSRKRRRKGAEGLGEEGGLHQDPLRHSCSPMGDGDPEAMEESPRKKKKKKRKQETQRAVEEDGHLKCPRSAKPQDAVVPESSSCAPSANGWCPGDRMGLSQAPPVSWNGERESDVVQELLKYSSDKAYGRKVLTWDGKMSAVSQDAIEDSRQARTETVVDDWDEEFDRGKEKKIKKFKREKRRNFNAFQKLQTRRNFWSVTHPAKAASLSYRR
Method in brief: as §1

USP38 = target: T2, USP38 (UniProt Q8NB14)
T2 sequence (whole entry): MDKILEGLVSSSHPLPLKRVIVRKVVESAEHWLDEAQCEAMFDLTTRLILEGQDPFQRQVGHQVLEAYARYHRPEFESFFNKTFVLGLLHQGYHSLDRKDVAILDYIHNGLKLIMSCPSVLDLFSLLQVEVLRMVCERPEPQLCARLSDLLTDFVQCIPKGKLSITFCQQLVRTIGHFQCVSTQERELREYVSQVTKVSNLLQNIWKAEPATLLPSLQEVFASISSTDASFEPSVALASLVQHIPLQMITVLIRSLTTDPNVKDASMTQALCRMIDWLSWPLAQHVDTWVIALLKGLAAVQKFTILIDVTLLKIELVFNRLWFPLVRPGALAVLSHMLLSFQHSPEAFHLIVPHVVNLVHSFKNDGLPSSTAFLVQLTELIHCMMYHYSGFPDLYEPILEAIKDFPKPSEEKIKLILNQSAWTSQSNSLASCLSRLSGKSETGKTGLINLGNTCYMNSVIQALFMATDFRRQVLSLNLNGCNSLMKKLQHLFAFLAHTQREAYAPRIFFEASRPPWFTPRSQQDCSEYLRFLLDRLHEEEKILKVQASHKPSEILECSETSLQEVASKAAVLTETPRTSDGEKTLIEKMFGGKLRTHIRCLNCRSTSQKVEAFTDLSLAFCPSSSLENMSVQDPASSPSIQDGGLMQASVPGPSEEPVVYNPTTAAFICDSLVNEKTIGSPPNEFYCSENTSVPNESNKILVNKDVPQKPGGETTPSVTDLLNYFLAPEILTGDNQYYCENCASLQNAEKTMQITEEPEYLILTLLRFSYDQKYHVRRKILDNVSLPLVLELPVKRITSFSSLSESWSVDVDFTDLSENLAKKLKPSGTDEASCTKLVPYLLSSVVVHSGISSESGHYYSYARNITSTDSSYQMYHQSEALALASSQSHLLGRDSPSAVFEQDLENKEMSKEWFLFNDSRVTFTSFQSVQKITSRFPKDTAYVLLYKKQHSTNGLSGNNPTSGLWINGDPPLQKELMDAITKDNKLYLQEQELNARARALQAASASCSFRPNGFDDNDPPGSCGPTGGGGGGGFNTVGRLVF
Method in brief: as §1

USP39 = target: T3, USP39 (UniProt Q53GS9)
T3 sequence (whole entry): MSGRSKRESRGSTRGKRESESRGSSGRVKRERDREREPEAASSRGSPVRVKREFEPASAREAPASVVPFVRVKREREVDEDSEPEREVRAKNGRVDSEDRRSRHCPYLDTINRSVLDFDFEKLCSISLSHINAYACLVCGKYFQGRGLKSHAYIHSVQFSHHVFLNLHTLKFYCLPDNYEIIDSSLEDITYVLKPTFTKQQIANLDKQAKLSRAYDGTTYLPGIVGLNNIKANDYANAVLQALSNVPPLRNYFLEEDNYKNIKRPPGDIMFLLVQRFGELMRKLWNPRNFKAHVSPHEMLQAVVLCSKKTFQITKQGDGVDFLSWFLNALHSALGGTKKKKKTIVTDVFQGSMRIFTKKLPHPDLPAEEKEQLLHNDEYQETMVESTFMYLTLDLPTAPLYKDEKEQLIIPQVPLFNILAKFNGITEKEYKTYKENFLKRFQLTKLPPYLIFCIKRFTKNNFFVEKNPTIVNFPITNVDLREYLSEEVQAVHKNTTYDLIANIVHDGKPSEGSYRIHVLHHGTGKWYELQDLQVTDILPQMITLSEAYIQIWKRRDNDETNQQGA
Method in brief: as §1

USP4 = target: T4, USP4 (UniProt Q13107)
T4 sequence (whole entry): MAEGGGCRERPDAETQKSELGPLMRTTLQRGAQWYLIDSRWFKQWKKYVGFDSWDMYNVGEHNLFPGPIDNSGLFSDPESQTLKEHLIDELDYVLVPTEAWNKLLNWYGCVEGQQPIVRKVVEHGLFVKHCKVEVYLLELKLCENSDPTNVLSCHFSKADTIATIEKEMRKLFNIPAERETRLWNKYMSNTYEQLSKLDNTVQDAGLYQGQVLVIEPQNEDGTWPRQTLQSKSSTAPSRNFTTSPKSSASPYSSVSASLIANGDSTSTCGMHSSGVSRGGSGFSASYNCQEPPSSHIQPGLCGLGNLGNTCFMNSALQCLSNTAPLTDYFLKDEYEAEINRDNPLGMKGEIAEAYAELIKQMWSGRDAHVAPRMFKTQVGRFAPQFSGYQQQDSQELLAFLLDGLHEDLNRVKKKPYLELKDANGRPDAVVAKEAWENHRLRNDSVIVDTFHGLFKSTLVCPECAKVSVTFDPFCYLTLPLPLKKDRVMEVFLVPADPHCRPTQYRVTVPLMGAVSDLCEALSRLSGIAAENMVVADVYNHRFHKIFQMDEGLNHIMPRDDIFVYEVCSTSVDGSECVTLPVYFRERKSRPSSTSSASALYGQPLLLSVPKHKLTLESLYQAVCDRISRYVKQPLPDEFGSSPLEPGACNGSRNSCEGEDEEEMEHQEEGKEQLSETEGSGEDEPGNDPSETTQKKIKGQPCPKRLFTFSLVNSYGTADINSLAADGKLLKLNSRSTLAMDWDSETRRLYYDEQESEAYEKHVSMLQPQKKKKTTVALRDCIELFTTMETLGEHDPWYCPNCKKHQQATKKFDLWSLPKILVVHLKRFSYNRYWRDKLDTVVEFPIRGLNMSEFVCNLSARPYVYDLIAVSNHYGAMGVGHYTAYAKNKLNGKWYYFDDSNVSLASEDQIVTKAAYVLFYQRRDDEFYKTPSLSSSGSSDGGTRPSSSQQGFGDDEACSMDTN
Method in brief: as §1

Measured: log2 ratio of Biotin-Ahx-Ub-VS probe labelling

Sequence of USP34 (Q70CQ2 whole entry, the tested form may be a part): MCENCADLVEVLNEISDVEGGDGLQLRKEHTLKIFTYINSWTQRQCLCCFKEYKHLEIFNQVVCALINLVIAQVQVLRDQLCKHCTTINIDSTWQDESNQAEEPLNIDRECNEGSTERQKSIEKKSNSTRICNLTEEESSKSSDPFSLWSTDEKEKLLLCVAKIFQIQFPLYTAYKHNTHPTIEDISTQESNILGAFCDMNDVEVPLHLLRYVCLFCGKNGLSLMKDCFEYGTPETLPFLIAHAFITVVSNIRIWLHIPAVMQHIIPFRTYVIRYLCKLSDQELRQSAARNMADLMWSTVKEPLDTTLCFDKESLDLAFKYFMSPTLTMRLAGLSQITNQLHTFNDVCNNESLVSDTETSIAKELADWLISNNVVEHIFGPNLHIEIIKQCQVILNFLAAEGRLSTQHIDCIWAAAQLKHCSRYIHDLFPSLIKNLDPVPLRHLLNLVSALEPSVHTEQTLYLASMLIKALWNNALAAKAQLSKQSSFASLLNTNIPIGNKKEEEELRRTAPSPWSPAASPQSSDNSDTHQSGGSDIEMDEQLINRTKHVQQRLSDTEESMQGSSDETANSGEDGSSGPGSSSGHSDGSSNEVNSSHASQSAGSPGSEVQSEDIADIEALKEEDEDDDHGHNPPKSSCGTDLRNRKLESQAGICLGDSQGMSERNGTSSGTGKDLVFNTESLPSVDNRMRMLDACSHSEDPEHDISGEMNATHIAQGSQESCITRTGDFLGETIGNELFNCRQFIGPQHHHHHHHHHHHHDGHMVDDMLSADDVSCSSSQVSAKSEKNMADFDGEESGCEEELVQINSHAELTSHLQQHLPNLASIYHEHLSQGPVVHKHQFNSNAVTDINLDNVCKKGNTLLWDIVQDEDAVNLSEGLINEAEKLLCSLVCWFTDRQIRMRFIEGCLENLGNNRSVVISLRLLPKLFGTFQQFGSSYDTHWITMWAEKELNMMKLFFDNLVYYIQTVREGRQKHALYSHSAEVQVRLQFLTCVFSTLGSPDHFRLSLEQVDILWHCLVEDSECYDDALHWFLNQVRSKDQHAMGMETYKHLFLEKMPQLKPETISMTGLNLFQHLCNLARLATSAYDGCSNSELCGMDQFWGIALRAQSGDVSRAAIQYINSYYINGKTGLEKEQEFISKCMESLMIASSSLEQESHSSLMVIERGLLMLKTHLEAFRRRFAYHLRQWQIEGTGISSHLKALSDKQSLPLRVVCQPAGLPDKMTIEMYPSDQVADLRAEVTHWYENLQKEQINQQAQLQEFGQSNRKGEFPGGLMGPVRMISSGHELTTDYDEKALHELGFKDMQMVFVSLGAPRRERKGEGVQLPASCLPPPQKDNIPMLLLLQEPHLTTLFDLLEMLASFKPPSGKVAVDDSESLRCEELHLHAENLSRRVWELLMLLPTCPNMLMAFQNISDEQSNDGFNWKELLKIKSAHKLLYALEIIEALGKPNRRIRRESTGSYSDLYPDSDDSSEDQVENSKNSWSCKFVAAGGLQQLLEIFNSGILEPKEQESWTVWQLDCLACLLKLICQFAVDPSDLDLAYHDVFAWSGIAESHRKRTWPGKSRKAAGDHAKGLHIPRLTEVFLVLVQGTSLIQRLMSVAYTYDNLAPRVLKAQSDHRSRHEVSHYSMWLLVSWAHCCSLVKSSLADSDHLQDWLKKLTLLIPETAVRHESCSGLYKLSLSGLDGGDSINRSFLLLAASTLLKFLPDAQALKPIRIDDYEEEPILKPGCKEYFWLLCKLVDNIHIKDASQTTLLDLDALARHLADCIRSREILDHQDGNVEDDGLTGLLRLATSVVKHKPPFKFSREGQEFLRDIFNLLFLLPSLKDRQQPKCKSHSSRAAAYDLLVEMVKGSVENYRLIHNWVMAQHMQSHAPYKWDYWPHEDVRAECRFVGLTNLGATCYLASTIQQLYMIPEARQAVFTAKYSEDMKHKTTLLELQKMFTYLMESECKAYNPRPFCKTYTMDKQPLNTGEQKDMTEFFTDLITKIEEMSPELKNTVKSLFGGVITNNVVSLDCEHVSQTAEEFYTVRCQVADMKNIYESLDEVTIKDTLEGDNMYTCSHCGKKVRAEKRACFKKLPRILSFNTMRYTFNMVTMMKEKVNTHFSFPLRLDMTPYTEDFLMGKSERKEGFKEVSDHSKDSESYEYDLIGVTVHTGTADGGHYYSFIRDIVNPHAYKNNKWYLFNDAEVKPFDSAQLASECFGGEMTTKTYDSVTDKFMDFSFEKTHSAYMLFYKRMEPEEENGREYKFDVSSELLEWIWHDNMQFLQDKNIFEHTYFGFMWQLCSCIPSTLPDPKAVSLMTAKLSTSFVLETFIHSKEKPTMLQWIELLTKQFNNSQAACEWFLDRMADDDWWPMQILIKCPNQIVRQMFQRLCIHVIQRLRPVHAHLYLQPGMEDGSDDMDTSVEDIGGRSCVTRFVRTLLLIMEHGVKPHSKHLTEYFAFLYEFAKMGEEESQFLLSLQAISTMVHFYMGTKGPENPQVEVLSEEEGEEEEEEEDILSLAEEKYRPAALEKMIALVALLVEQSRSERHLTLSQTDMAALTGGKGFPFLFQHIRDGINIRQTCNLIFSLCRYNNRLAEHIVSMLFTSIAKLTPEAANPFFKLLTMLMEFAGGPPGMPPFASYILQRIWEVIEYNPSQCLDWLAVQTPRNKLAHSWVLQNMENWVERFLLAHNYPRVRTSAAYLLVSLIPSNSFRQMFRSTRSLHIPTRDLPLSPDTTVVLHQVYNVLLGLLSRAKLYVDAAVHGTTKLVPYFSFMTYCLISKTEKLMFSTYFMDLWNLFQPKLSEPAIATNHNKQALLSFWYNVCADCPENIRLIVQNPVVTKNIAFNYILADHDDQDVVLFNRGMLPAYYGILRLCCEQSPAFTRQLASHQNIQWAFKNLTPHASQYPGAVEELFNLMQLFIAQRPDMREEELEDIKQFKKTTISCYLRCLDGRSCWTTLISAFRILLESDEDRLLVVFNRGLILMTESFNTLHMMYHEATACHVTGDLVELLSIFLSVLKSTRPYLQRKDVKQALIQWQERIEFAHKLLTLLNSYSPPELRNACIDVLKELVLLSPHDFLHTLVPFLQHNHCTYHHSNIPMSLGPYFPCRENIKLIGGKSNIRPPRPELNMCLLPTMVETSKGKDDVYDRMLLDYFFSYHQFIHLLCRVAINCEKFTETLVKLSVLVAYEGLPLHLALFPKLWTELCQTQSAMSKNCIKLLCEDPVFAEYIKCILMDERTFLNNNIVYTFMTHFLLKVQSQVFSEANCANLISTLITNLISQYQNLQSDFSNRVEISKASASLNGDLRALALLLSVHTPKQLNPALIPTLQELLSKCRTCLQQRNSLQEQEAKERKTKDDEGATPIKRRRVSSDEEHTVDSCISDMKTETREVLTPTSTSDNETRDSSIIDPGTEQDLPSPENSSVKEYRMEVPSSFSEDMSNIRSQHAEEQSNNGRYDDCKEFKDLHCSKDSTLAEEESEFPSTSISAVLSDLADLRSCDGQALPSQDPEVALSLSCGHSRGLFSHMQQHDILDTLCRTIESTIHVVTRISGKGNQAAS

COc1cccc(CN(C)C(=O)CCl)c1
inactive: USP34 0.0183 | USP36 -0.187 | USP38 0.0437 | USP39 0.0189 | USP4 -0.4
